# Measured values: PubChem BioAssay AID651965 (National Center for Advancing Translational Sciences (NCATS), 2013)
# The whole screen tested about 340,000 compounds, of which about 6,400 (1.9%) were called active. About 4% were inconclusive and are not listed. The full list was thinned out, with actives kept by preference. A number with no mark means an inactive call. Calls follow the shape of the dose curve; as a rule, active = well fitted falling curve with a large enough effect; inconclusive = small, poorly fitted or top-dose-only effect; inactive = no such curve, though single readings can be large or run the other way.
# Biological target: ATP-dependent Clp protease proteolytic subunit (Bacillus subtilis (strain 168)) (UniProt P80244)
# Sequence (P80244 whole entry, looked up): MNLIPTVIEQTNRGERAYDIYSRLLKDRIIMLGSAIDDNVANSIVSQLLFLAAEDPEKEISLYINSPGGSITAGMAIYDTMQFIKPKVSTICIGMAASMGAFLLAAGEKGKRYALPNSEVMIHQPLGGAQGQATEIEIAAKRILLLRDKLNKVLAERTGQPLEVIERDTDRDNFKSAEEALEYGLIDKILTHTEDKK
# Assay: qHTS Assay for Activators of ClpP; also: the source files actives as falling curves though it sought activators and does not explain the sign; nearly all actives have a fitted effect of over 65% in size
# Settings: purified B. subtilis ClpP, FRET peptide cleavage, 20 min; series mostly up to 57.5 µM; activity change, negative = active: at the top concentration
# In short: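 ClpP 10 microg/mL final, pH 8 Tris/KCl buffer with BSA, glycerol, Tween-20; compound pinned in; FRET-FV substrate; RT 20 min; Ex320/Em430; ΔFRET vs ADEP 5.8 microM, DMSO, no enzyme.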
# Potency is read from the fitted curve at half-maximal effect.
SMILES,Potency,"activity change, negative = active [%]"
CC(C)OCCCNC(=O)c1cc(Sc2ccc(F)cc2)nc2ccccc12,–,3.39
O=C(/C=C/c1cccs1)NCc1cccnc1,35.5 µM (active),–
CC(=O)Nc1cccc(-c2cc(NC(C)=O)c3ncc(-c4ccccc4)n3c2)c1,–,5.02
Cn1c(-c2ccc(C(=O)c3ccccc3)s2)nc2ccccc21,20 µM (active),–
CCC(C(=O)NCc1cccnc1)n1nc(C)c2sc3ccccc3c2c1=O (centres undefined),–,3.56
O=C1Nc2ccccc2NC(c2ccc3c(c2)OCO3)=C1N(Cc1ccc(F)cc1)C(=O)c1ccco1,–,1.77
CC(C)C[C@@H](COCc1ccc(Cl)cc1)N1CCN(C(=O)c2ccc(Cl)cc2Cl)CCC1=O,–,-4.04
Cc1ccc(C(=O)NC(=S)NCCN2CCOCC2)cc1,28.2 µM (active),–
Cc1ccc2c(CN3CCN(S(=O)(=O)c4ccccc4C(F)(F)F)CC3)cc(=O)oc2c1,–,-9.85
Cc1ccc2[nH]c3c(=O)n(Cc4ccccn4)cnc3c2c1,31.6 µM (active),–
CCOc1ccc(-c2cc3nc(C4CCN(C(=O)OC(C)(C)C)CC4)c(C(=O)Nc4cccc(CC)c4)cn3n2)cc1,–,4.44
COC(=O)[C@@]12C[C@@H](CC(=O)N3CCC(c4ccccc4)CC3)C(=O)N(Cc3ccccc3)C1=CCC(C)(C)C2,–,1.79
Brc1ccc2nc(-c3ccccc3)c(Cc3ccccc3)n2c1,–,-9.97
CC1(C)Cc2cccc(OCC(=O)NCc3ccccc3)c2O1,–,0.208
CCC(C)CN1C(=O)CSCC1(C)C(=O)NCc1ccccc1 (centres undefined),–,-4.83
COC(=O)c1c(NC(=O)CSc2nncs2)sc2c1CCCCC2,–,-0.465
O=C(NCc1ccc(Cl)cc1)c1cc2c(nc3sccn32)s1,31.6 µM (active),–
COCCNC(=O)c1cc2c(Br)ccc(Br)c2nc1N,–,-6.95
O=C(Nc1ccc(Cl)cc1)c1csc([C@H]2C[C@H](O)[C@@H](CO)O2)n1,–,0.0111
CCCCN(C=O)c1c(CC)nc2c(OCc3ccccc3C(=O)OC)cccn12,–,-0.714
CC(C)OC(=O)C(C#N)c1nc2ccccc2nc1N1CCN(Cc2ccccc2)CC1 (centres undefined),–,-3.63
Cc1ccc(NC(=S)N(CCN(C)C)Cc2cccs2)cc1C,–,0.917
Cn1c(=NC(=O)c2ccc3c(c2)OCCO3)sc2cc(S(C)(=O)=O)ccc21,12.6 µM (active),–
C[C@@H]1CN([C@H](C)CO)C(=O)c2cc(-c3ccc(F)cc3)cnc2O[C@H]1CN(C)C(=O)c1ccc(F)cc1,–,-3.91
C[C@H]1CN([C@@H](C)CO)C(=O)CCCn2nncc2CO[C@@H]1CN(C)Cc1ccc(Oc2ccccc2)cc1,–,-1.47
CCOc1ccc(NS(=O)(=O)c2ccc(C(=O)NC3CCN(Cc4ccccc4)CC3)cc2)cc1,28.2 µM (active),–
CC1(C)O[C@H]2CC(=O)OCC23[C@H]2CC[C@@]4(C)[C@H](c5ccoc5)OC(=O)[C@H]5O[C@]54[C@]2(C)C(=O)C[C@@H]13 (some centres undefined),–,-0.868
CCOC(=O)C1C(C)C(C(C)(C)C)N(S(=O)(=O)c2ccc(C)cc2)C1c1ccccc1 (centres undefined),–,0.713
O=[N+]([O-])c1ccc(/C=C/c2ccc3cccnc3c2)cc1,–,-3.98
